LASV entry inh – qHTS for Inhibitors of binding or entry into cells for Lassa Virus; 300,000 tested, 1.2% active; Potency, µM (series often up to 37.9 µM), actives largely listed as inhibitors; AID 540256, 2011; Lassa virus pseudotype entry inhibition, cell reporter; calls by dose curve; tested in HEK293 cells; further: nearly all actives have a fitted effect of over 50% in size
FMDV antiviral – High Throughput Screening for Foot and Mouth Disease Virus Antivirals; FMDV antiviral cell-based qHTS; Potency, µM (series often up to 57.9 µM), actives largely listed as inhibitors; AID 1159524, 2015; 410,000 tested, 1.2% active; calls by dose curve; tested in HEK293T cells; further: read-out not given here; nearly all actives have a fitted effect of over 45% in size
Shiga toxin inh – A qHTS for Small Molecule Inhibitors of Shiga Toxin; AID 2315, 2010; Vero cells, Shiga toxin protein synthesis inhibition reporter; 290,000 tested, 9.2% active; inhibition, % at 38.7 µM; in the data active means inhibition mostly above about 28%, no sharp cut-off; inactive means mostly below about 43%
HCV inh – qHTS Assay for Inhibitors of Hepatitis C Virus (HCV). Huh7.5.1 HCVcc-Cre infection, luciferase reporter, 44 h. Potency, µM (titrated, usually from 41.8 µM), usual class: inhibitors. 340,000 tested, 3.4% active. AID 651820, 2012; active means well fitted inhibition curve with a large enough effect; inconclusive means small, poorly fitted or top-dose-only effect, or another doubt; inactive means no such curve, though single readings can be large or run the other way
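A cell-based infection assay in which seeded cells (1,000 per well) receive test compound after 4 h, are inoculated with HCVcc-Cre at approximately 0.5 moi, and are incubated 44 h before luminescence detection.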
CHX counter – Cycloheximide Counterscreen for Small Molecule Inhibitors of Shiga Toxin; cell reporter, cycloheximide protein synthesis inhibition counterscreen; max response, %; 300,000 tested, 12% active; AID 2314, 2010; in the data active means max response mostly above about 13%, no sharp cut-off; inactive means mostly below about 14%; further: read at 38.3 µM for the half of the compounds with a filed dose
MARV entry inh – qHTS for inhibitors of binding or entry into cells for Marburg Virus | Marburg virus pseudotyped entry inhibition, cell reporter | Potency, µM (series often up to 37.8 µM), hits mostly inhibitors | 300,000 tested, 1.8% active | AID 540276, 2011; calls by dose curve; tested in HEK293 cells
A number is an active result; – = inactive; ? = inconclusive; · = no result given; ! = not active in a repeat. An excerpt weighted towards active compounds, which were near 13% of everything screened.

SMILES | LASV entry inh | FMDV antiviral | Shiga toxin inh | HCV inh | CHX counter | MARV entry inh
CCCN1C(=O)c2cc(C(=O)Nc3ccccc3C)ccc2C1Nc1ccccc1C (stereo unspecified) | – | – | – | – | – | ?
Cc1cc(C)cc(-n2c(-c3ccccc3)c(C)n3c4c(=O)n(C)c(=O)n(C)c4nc23)c1 | – | – | · | · | · | –
CCOC(=O)c1c(-c2ccc(OC)cc2)csc1NC(=O)CCN1C(=O)c2ccccc2C1=O | – | – | – | ? | – | –
COC(=O)c1ccccc1C(=O)N1CCCC(C(=O)c2cc(F)ccc2F)C1 (stereo unspecified) | – | – | – | ? | – | –
Cc1cc(CSc2ccccc2)ccc1NC(=O)c1ccc(CN2CCOCC2)cc1 | ? | 12.6µM | – | ? | – | ?
O=C(O)c1ccc(-c2nnc(-c3cccc(Br)c3)o2)cc1 | · | – | 35 | – | 20 | ·
CCN(CC)S(=O)(=O)c1cccc(N=NC2=C(O)CCCC2=O)c1 | ? | – | – | – | – | –
CC(=O)Nc1c(N)[nH]c(=O)n(C)c1=O | · | · | – | · | – | ·
COc1ccc(S(=O)(=O)NCC(c2ccc(N(C)C)cc2)N2CCc3ccccc32)cc1 (stereo unspecified) | – | – | · | · | · | ·
CCc1nc2c(cnn2-c2ccc(Cl)cc2)c(=O)n1-c1ccc(OC)cc1 | ? | ? | – | 11µM | – | ?
COc1ccc(S(=O)(=O)Nc2cc3c4c(oc3c3ccccc23)CC(C)(C)CC4=O)cc1 | ? | – | – | ? | – | 15µM
O=C(NC(=S)Nc1ccc(S(=O)(=O)N2CCCC2)cc1)C1CCC1 | – | – | – | – | – | –
CCOC(=O)C1CCN(Cc2cc(Cl)c3ccccc3c2O)CC1 | – | – | – | – | 12 | ?
O=C(N/N=C/c1ccccn1)c1cc(-c2cccc3ccccc23)n[nH]1 | ? | – | – | – | 13 | –
CC(C)(C)SCCNC(=O)CSc1ccccc1 | ? | – | · | – | · | –
COc1ccc(NS(=O)(=O)c2ccc(N3CCOCC3)c(NC(=O)c3ccc(F)cc3)c2)cc1 | ? | – | – | ? | – | 3.5µM
CCc1ccc(S(=O)(=O)Nc2ccc(-c3nc4cccnc4s3)cc2)s1 | · | – | 60 | ? | 36 | ·
O=C(/C=C/c1cccc([N+](=O)[O-])c1)NCc1ccccc1 | – | – | – | – | – | ?
COc1ccc(-c2noc(C3CCCN(C(=O)c4c(F)cccc4F)C3)n2)cc1OC (stereo unspecified) | – | – | · | – | – | ?
CCOc1ccc(-c2nc(CN3CCCC(C(=O)N4CCOCC4)C3)c(C)o2)cc1 (stereo unspecified) | – | – | 31 | – | 18 | –
CC(C)N1CCCC(C)(C(=O)Nc2ccc3c(c2)OCO3)C1 (stereo unspecified) | · | – | · | · | · | ·
CCOC(=O)C1(Cc2cccc(OC)c2)CCN(Cc2cccc(OC)c2OC)CC1 | – | ? | – | 10µM | – | ?
COc1ccc(NC(=O)CCCCCn2nnc3ccccc3c2=O)cc1 | – | – | – | ? | – | –
O=C(CCc1ccccc1)N=C1SC2CS(=O)(=O)CC2N1c1ccccc1F (stereo unspecified) | – | – | – | – | – | –
O=C(c1ccc(Br)o1)N1CCN(Cc2ccccc2Cl)CC1 | · | – | · | – | – | ·
SMILES | LASV entry inh | FMDV antiviral | Shiga toxin inh | HCV inh | CHX counter | MARV entry inh
CCCOc1c(OC)cccc1C1CC(=O)Nc2cc3c(cc21)OCO3 (stereo unspecified) | 7.1µM | ? | – | 11µM | – | ?
Cc1ccc(-c2cc([C@H]3[C@H]4C=CC[C@@H](C)[C@@H]4C(=O)N3Cc3ccccc3)ccc2F)cc1 | · | – | – | – | – | ·
Clc1cccc(-c2ccc(CNCc3ccccn3)o2)c1 | · | – | 81 | – | 32 | ·
CSc1ncc(CN2CCc3c([nH]c4ccccc34)C2c2cccc(C)n2)cn1 (stereo unspecified) | · | – | – | – | – | ·
COc1ccc(S(=O)(=O)Oc2ccc3ccccc3c2)cc1 | ? | – | 23 | ? | 23 | –
Cc1ccccc1-c1nc(NCc2cccnc2)c2ccccc2n1 | · | – | · | · | · | ·
O=C(CC(Nc1ccccc1)c1ccc(F)cc1)c1ccccc1 (stereo unspecified) | – | – | 55.9 | – | 72.9 | –
Cc1ccc(-n2ncc3c(NCc4cccnc4)ncnc32)c(C)c1 | ? | ? | – | 10µM! | – | ?
CCOc1ccc2c(c1)c(C(C)=O)c(C)n2-c1ccccc1 | – | – | – | 11.2µM | – | –
COc1cccc(/C=C2\CCC(C3CCCC3)C2=O)c1 (stereo unspecified) | – | – | 84 | ? | 51 | –
Cc1ccc(NC(=O)C2CCCN(c3ncnc4onc(C)c34)C2)cc1Cl (stereo unspecified) | – | 20µM | · | · | · | ·
